From PubChem BioAssay
SMARCA2 activ – SMARCA2 function activation, primary screen; actives 1% (n = 370,000); AID 652017; MG213 cells, MMTV-luciferase reporter, dexamethasone, overnight; activation, % at 9.1 µM; in the data active means activation above about 7.8%
697 NFkB inh – inhibitors of the PMA/ionomycin-induced NF-kB reporter in 697 B cells. 697 B-cell NF-kB luciferase reporter, 16 h. inhibition, % at 4 µM. actives 0.33% (n = 330,000). AID 435022; in the data active means inhibition above about 35%
Jurkat NFkB inh – lowers PMA/ionomycin-induced NF-kB signal in Jurkat cells; inhibition, % at 4 µM; actives 0.53% (n = 330,000); PMA/ionomycin-induced NF-kB luciferase reporter, luminescence; in the data active means inhibition above about 50%
esBAF inh – blocks esBAF chromatin remodeling in mouse ES cells | Bmi1-luciferase knock-in reporter, 24 h; 100% = twice the neutral-well signal | reporter increase, % at 12.5 µM | actives 2% (n = 350,000) | AID 602393; in the data active means activation above about 40%; inconclusive means no clear call, values can overlap the other calls;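 further: a rise in the Bmi1 reporter signal indicates esBAF inhibition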
Gli-Sufu block – blocks Gli-Sufu signaling in a luciferase reporter; actives 0.74% (n = 340,000); inhibition, % at 5 µM; AID 588413; Sufu-KO-LIGHT fibroblasts, Gli luciferase reporter luminescence;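 active means inhibition above about 55%, limit read from the data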
SMARCA2 conf – SMARCA2 activation, confirmation screen. actives 30% (n = 3,500). activation, % at 9.1 µM. shares compounds with SMARCA2 activ. MG213 cells, MMTV-luciferase with dexamethasone, luminescence, overnight; MG213 cells expressing E1A, Rb sequestered; DMSO wells 0%, reference activator 100%;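 active means activation above its plate's cutoff, the mean activation of tested wells plus 3 SD, cut at about 7.9% in these data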
VP16 Luc act – activates GAL4-VP16 luciferase, flagging SMARCA2 activator hits; actives 41% (n = 3,500); activation, % at 9.1 µM; shares compounds with SMARCA2 activ; AID 686939; HEK293 GAL4-VP16 pG5luc reporter, luciferase luminescence; scaled: DMSO wells 0%, SAHA wells 100%;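 active means activation above the solvent-only control well mean plus 3 SD, averaged across control plates, cut at about 5.2% in these data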
Hits are given with their value; i = inactive; ? = inconclusive; nt = no result given. Most compounds without a hit are left out; they make up all but 3.3% or so of the library.

SMILES | SMARCA2 activ | 697 NFkB inh | Jurkat NFkB inh | esBAF inh | Gli-Sufu block | SMARCA2 conf | VP16 Luc act
CCC1=Nc2cc(C(=O)NCCN3CCOCC3)ccc2Sc2ccc(C)cc21 | i | i | i | i | i | nt | nt
COc1ccc(OC)c(NC(=O)c2cc(-c3cc(C)ccc3O)n[nH]2)c1 | i | i | i | i | i | nt | nt
O=C(N/N=C/c1cccnc1)c1ccco1 | 10.3 | i | i | nt | i | i | i
Cc1cc(C)nc(NC(=O)/C=C/c2cccs2)c1 | 8.8 | i | i | 81.0 | i | i | 9.9
CCc1ccc(/C=C2\Oc3ccc(C(=O)OC)cc3C2=O)cc1 | 10 | i | i | nt | i | i | 6.5
N#Cc1c(NC(=S)NC(=O)C2CCCC2)sc2c1CCCCC2 | 13 | i | i | nt | i | i | i
C[C@@H]1CCCCO[C@H](CN(C)S(=O)(=O)c2ccc(Cl)cc2)[C@H](C)CN([C@H](C)CO)C(=O)c2cc(NC(=O)c3ccncc3)ccc2O1 | nt | nt | nt | i | nt | nt | nt
CCn1c([N+](=O)[O-])nc2c1c(=O)[nH]c(=O)n2C | 19 | nt | nt | i | i | 56 | i
c1ccc(-c2nc(-c3ccncc3)no2)cc1 | i | i | i | i | i | nt | nt
CCOc1cc2c(cc1OCC)C(c1ccccc1)N(c1ccc(C(=O)O)cc1)C(=O)C2 (configuration not stated) | 9.5 | i | i | i | i | i | i
CCCCc1ccc(-c2nc(-c3ccncc3)no2)cc1 | i | i | i | i | i | nt | nt
CCc1nc2ccc(C(=O)Nc3ccc(NC(C)=O)cc3)cn2c1N(CCC(C)C)CCN(C)C | 8.4 | nt | nt | i | nt | i | i
Cc1cccc2cc(CN(Cc3nnnn3C3CCCC3)C3CCCCC3)c(=O)[nH]c12 | i | i | i | i | i | nt | nt
COC(=O)c1ccc(/C=C2\Oc3ccccc3NC2=O)cc1 | i | i | i | ? | i | nt | nt
Cc1cc(C(=O)N/N=C/c2cccc(Cl)c2Cl)no1 | 11 | i | i | ? | i | i | 8.8
CCc1ccc2[nH]c(=O)c(CN(Cc3nnnn3C3CCCC3)C3CCCCC3)cc2c1 | 8.3 | i | i | i | i | i | 5.8
O=C1Cc2ccccc2Sc2ccccc21 | i | i | i | i | i | nt | nt
Cn1c(NCc2ccc(Cl)cc2)nc2ccccc21 | 8.3 | i | i | 71.3 | i | 8.3 | 11.0
COc1cccc(CNC(=O)C[C@H]2C=C[C@H](NC(=O)C3CC3)[C@@H](CO)O2)c1 | nt | nt | nt | i | nt | nt | nt
Cc1ccc(NC(=O)C2COc3ccccc3O2)cc1 (configuration not stated) | i | i | i | i | i | nt | nt
O=C(C[C@@H]1CC[C@@H](NC(=O)C2CC2)[C@@H](CO)O1)Nc1nccs1 | nt | nt | nt | i | nt | nt | nt
CCN1CCN(Cc2ccc(NC(=O)c3cc(NC(=O)c4cc(C)on4)cc(OC)c3)cc2C(F)(F)F)CC1 | i | i | i | i | i | nt | nt
O=C(N/N=C/c1ccccn1)c1cccc([N+](=O)[O-])c1 | 11 | i | i | nt | i | i | i
COc1ccc(CCN2CC(C(=O)N(C)Cc3ccccc3OC)CCC2=O)cc1 (configuration not stated) | 8.6 | i | i | i | i | i | i
CCCN(CCC)CCCNC(=S)Nc1ccc2nc(N3CCCC3)cc(C)c2c1 | 15 | i | i | i | i | 16 | i
SMILES | SMARCA2 activ | 697 NFkB inh | Jurkat NFkB inh | esBAF inh | Gli-Sufu block | SMARCA2 conf | VP16 Luc act
C[C@@H]1CN([C@H](C)CO)C(=O)c2cc(NC(=O)C3CCCCC3)ccc2O[C@@H](C)CCCCO[C@@H]1CN(C)S(=O)(=O)c1ccccc1 | nt | nt | nt | i | nt | nt | nt
Oc1ccc(Cl)cc1-c1cc(-c2cccc(Br)c2)n[nH]1 | i | i | i | i | i | nt | nt
C[C@@H]1CCCCO[C@@H](CN(C)Cc2ccc(C(=O)O)cc2)[C@@H](C)CN([C@H](C)CO)C(=O)c2cc(NS(=O)(=O)c3ccccc3)ccc2O1 | nt | nt | nt | i | nt | nt | nt
O=C(CCN1CCCCC1)NCC[C@@H]1CC[C@H](NC(=O)C2CCCC2)[C@H](CO)O1 | nt | nt | nt | i | nt | nt | nt
CCN(/C=N/c1sc2c(c1C#N)CCCCC2)CC | 8.0 | i | i | nt | i | 8.7 | 7.7
Cc1cc(Nc2ccccc2Cl)c2ccccc2n1 | i | i | i | i | i | nt | nt
